Source: PubChem BioAssay (National Center for Advancing Translational Sciences (NCATS))
TrxR1 substrate = rat thioredoxin reductase 1 substrate activity; O89049; purified TrxR1 substrate turnover, NADPH consumption readout; Potency, µM (highest dose often 114 µM), inactives show at the top dose activity change, negative = substrate turnover; hit rate 0.01% among 390,000; AID 588456; note: potency is the fitted concentration of half-maximal effect; nearly all actives have a fitted effect of over 50% in size
Target sequence (O89049 whole entry, looked up): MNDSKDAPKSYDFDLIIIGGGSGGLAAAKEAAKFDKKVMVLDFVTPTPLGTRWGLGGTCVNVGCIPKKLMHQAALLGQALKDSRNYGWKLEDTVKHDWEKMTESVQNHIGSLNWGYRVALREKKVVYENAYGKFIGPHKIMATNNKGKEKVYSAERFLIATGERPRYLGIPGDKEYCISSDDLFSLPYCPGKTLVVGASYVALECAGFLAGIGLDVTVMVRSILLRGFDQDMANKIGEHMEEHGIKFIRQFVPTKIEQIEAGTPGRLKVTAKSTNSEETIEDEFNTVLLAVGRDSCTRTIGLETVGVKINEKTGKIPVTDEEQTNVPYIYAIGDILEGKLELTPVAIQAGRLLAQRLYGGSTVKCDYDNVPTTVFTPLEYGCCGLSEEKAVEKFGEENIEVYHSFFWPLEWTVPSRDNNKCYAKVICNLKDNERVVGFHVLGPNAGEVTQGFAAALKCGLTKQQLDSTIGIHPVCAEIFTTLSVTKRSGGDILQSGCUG
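Rat TrxR1, dispensed at 90 nM, was prereduced with 400 uM NADPH (final) for 5 min at ~22 deg C, then incubated with compound 15 min before 400 uM selenite. A first-read NADPH fluorescence drop versus no-compound background flagged substrates.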
LDHA block = inhibitors of human lactate dehydrogenase A; activity change, % (values are at about 110 or 230 µM); purified LDHA, NADH/diaphorase-resazurin fluorescence; hits give low values; hit rate 0.15% among 480,000; P00338; in the data active = activity change below about -30%; inconclusive = mostly about -25% to -30%;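 note: plate controls were DMSO wells for no effect and wells without enzyme for full effect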
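Remaining NADH was detected by diaphorase (0.133 mg/mL) converting 37 µM resazurin to fluorescent resorufin, read at 0 and 20 minutes. The preceding 5-minute room-temperature reaction used 2 nM LDHA, 0.2 mM sodium pyruvate and 0.06 mM NADH at pH 7.4.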
TrxR1 inh = rat TrxR1 inhibition; O89049; recombinant rTrxR1, NADPH fluorescence consumption, selenite substrate; Potency, µM (doses to about 114 µM), for the others: at the highest dose activity change, negative = inhibition, actives largely listed as inhibitors; hit rate 1% among 390,000; note: potency is the fitted concentration of half-maximal effect; nearly all actives have a fitted effect of over 65% in size
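Rat TrxR1 (90 nM in the dispensed reagent) was pre-reduced with 400 uM NADPH for 5 min at room temperature, then incubated with compound for 15 min. After 400 uM selenite was added, NADPH fluorescence (Ex 340/Em 450 nm) was followed for 8 min.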
PI4K2A inh = PI4K2A (human) kinase inhibition | Q9BTU6 | purified PI4K2A, ADP-Glo luminescence, 1 h; hits give low values | activity change, negative = inhibition, % at 76.9 µM | hit rate 0.13% among 420,000 | AID 1346378; in the data active = activity change below about -50%; inconclusive = mostly about -30% to -49%;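 note: -100% = wells without enzyme as full effect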
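ADP-Glo luminescence measured ADP generated by PI4K2A enzyme (4 ug/mL before mixing) with 1.2 mM PI substrate (pre-mix) and 300 microM ATP (pre-mix). Tris pH7.5 buffer with MgCl2, Triton X-100; 1 h reaction at ambient temperature.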
GALK inhibitor = galactokinase (human) inhibition. hit rate 0.007% among 270,000. Purified GALK, Kinase-Glo residual ATP luminescence. Potency, µM (highest dose often 57.5 µM), inactives show top-dose activity change, negative = inhibition, usual class: inhibitors; note: potency is the fitted concentration of half-maximal effect
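5 nM enzyme, 35 uM ATP, 100 uM galactose, 20 mM HEPES pH8.0, 5 mM MgCl2; 1 h RT; residual ATP by Kinase-Glo Plus luminescence, qHTS format.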
a7 integrin act = activators of alpha7 integrin expression for muscular dystrophy; alpha7betagal myoblasts, beta-gal FDG fluorescence, 48 h; Potency, µM (doses to about 38.3 µM), without a hit: at the top dose activation, most hits filed as activators; hit rate 0.064% among 350,000; AID 624291;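 note: potency is the fitted concentration of half-maximal effect; 100% = response of the positive control SU9516; nearly all actives have a fitted effect of over 60% in size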
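Alpha7betagal+/- myoblasts (passage 13) were plated 16-24 hr, then exposed to compounds (1:260 dilution of DMSO stock) for 48 hours at 37C. After MPER lysis, β-galactosidase reporter activity was read as FDG fluorescence (ex 480/em 540) after 30 minutes.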
Numbers without * were called inactive; ? = inconclusive; · = no result given; [ ] = another dose, or the depositor's remark. Compounds with a hit are over-represented: about 1.1% of the library has one in this group of screens. Unless noted, calls come from the whole dose curve; as a rule, active = well fitted curve in the direction sought with a large enough effect; inconclusive = small, poorly fitted or top-dose-only effect, or another doubt; inactive = no such curve, though single readings can be large; an effect the other way counts as inactive or inconclusive. Unless noted, % is set by controls: 0 for no effect and ±100 for the full control effect.

SMILES	TrxR1 substrate	LDHA block	TrxR1 inh	PI4K2A inh	GALK inhibitor	a7 integrin act
COc1ccc(-c2nc(-c3ccc(Br)o3)no2)cc1	5%	-13	6%	-1	0%	8%
CCOc1cccc(COC(=O)c2cccc(S(=O)(=O)N3CCOCC3)c2)c1OC(F)F	·	-2	·	·	·	·
O=C(NCc1ccccn1)c1ccc2c(c1)N(Cc1ccccc1)C(=O)c1ccccc1S2=O (stereo unspecified)	·	0	·	·	·	·
CCOc1ccc(NC(=O)Nc2cc(C)ccc2F)cc1	-1%[57.1 µM]	-9	0%[57.1 µM]	-64*	9%	25%
CC(=O)Oc1ccc(N2C(=O)C3C4C=CC(O4)C3C2=O)cc1 (stereo unspecified)	13%	-1	5.6µM*	0	5%	0%
Cc1ccc(NP(=O)(Nc2ccc(C)cc2)Nc2ccc(C)cc2)cc1	-7%	-3	17%	-4	6%	3.2µM*
Oc1ccc(N=Cc2cc(Br)c(N3CCOCC3)o2)cc1	-7%	23	32µM*	-5	0%	-9%
O=[N+]([O-])c1cc(S(=O)(=O)Nc2ccccc2)ccc1N/N=C/c1sc(Nc2ccccc2)nc1Cl	·	-8	·	·	·	·
CCOC(=O)CN1C(C(C)=O)=C(OC(=O)CC)c2ccccc2S1(=O)=O	·	5	·	·	·	·
CCOc1ccccc1NC(=O)C(NCCN(C)C)c1ccccc1 (stereo unspecified)	6%	-41*	17%	1	6%	-4%
CNC(=O)C(CCSC)NC(=O)c1ccc2ccccc2n1 (stereo unspecified)	·	0	·	·	·	·
Cc1ccccc1CS(=O)(=O)c1ncc(Cl)c(C(=O)Nc2nnc(C(C)C)s2)n1	2%	2	7.1µM*	-21	·	·
CCC(=O)N(CCC(c1ccco1)c1ccccc1OC)Cc1cccs1 (stereo unspecified)	3%	0	35µM*	-3	4%	-3%
CC(C)(C)C(=O)/C=c1/[nH]c(=O)/c(=C/c2ccccc2C(F)(F)F)s1	·	3	·	·	·	·
CC(C)CNC(=O)C(Cc1ccccc1)NC(=O)C(c1ccccc1)c1ccccc1 (stereo unspecified)	·	4	·	·	·	·
CN(CCCC1CCCC1)C(=O)CC1C(=O)NCCN1Cc1cccc(F)c1F (stereo unspecified)	9%	0	40µM*	5	4%	-42%
CCCC(C)(NC(=O)OCc1ccccc1)C(=O)O (stereo unspecified)	·	4	·	·	·	·
CSc1cccc(NC(=O)CCc2ncc(-c3ccccc3)o2)c1	·	3	·	·	·	·
CC(C)C[C@H](N)c1nnc(S(=O)(=O)Cc2cccc(F)c2)o1	11%[57.1 µM]	-5	0.63µM*	38	-3%	-60%
N#Cc1c(SCC(=O)NCCc2ccccc2)nc(N2CCOCC2)c2c1CCCC2	·	-31*	·	·	·	·
O=C(O)c1ccc(/C=N\Nc2ccccn2)cc1	-2%[57.1 µM]	-8	1%[57.1 µM]	-62*	·	19%
O=C(Nc1ccc2nc(-c3ccc(Br)o3)[nH]c2c1)c1ccco1	5%[57.1 µM]	-11	-54%	3	1%	-3%
CCOc1cc(/C=C(\C#N)C(=O)Nc2ccccn2)ccc1O	-1%	-3	25µM*	10	-3%	2%
CN(CC(=O)NC(=O)NCCC1=CCCCC1)C1CCCCC1	·	5	·	·	·	·
O=C1C=C(c2c(O)ccc3ccccc23)c2ccccc2C1=O	79µM*	45	?	-19	·	-55%
SMILES	TrxR1 substrate	LDHA block	TrxR1 inh	PI4K2A inh	GALK inhibitor	a7 integrin act
Cc1ccc(NC2CC(=O)N(c3ccc(C)cc3)C2=O)cc1 (stereo unspecified)	-3%	1	25µM*	10	-1%	13%
CCC(c1ccc(O)c(O)c1)C(CC)c1ccc(O)c(O)c1 (stereo unspecified)	5%	25	7.9µM*	-10	·	-65%
O=C(N/N=C/C=C/c1ccco1)c1ccccc1Cl	-19%	1	56µM*	-23	-3%	-11%
CSCC(=O)NCCc1cccs1	·	0	·	·	·	·
O=C(CNc1cccc(C(F)(F)F)c1)N/N=C/c1cn(-c2ccccc2)nc1-c1ccccc1	-4%	-1	8%	0	-2%	-32%
O=C1[C@@H]2C(c3cccnc3)=NO[C@@H]2C(=O)N1c1ccc2ccccc2c1	9%[57.1 µM]	2	16µM*	2	1%	-9%
COc1ccccc1C(=O)Nc1nc2ccccc2[nH]1	108%	-3	18%	-91*	?	-14%
CCOC(=O)CSc1nnc(NCC(=O)OC(C)C)c(=O)[nH]1	-3%[57.1 µM]	4	1.8µM*	-7	0%	-13%
O=C(CCCN1C(=O)/C(=C\c2cccs2)SC1=S)Nc1ccc(C(=O)O)cc1	79µM*	1	-21%	-5	-5%	27%
COc1ccccc1N1C(=O)CC(Nc2ccc(N3CCOCC3)cc2)C1=O (stereo unspecified)	6%[57.1 µM]	15	7.9µM*	-21	3%	-23%
Cc1nn(-c2cccc(Cl)c2)c2c1C(c1ccncc1)C(C#N)=C(N)O2 (stereo unspecified)	4%	2	?	-6	-4%	19%
O=C1C2C3C=CC(CO)(O3)C2C(=O)N1c1ccc(-c2ccccc2)cc1 (stereo unspecified)	·	·	·	·	3%	·
O=C(C#Cc1ccccc1)c1ccco1	-1%	-3	0.25µM*	-2	-7%	-56%
CSc1ncccc1C(=O)OCC(=O)c1cc(C)n(C)c1C	1%	-9	3%	7	·	10µM*
COc1ccc(-c2cc(C(=O)NC3CC3)c3ccccc3n2)c(OC)c1	·	-5	·	·	·	·
CCCCOc1cc(=O)[nH]c(=O)[nH]1	10%	-6	-3%	-51*	0%	4%
Cc1ccc(Nc2nc(N)nc(CN3CCCCCC3)n2)cc1	4%	1	?	6	-3%	-1%
O=C(CCl)N1N=C(c2ccco2)CC1c1cccs1 (stereo unspecified)	0%	-3	2µM*	-2	0%	-46%
C=CCNC(=S)NNC(=O)c1ccc(CSc2nc(C)cc(C)n2)cc1	·	-3	·	·	·	·
O=c1[nH]c2cc3c(cc2cc1C(c1nnnn1CC1CCCO1)N1CCCCCC1)OCO3 (stereo unspecified)	·	·	·	·	1%	·
CC1CCCC(NC(=S)NCc2ccc(F)cc2)C1C (stereo unspecified)	·	-11	·	·	·	·
C=C1C=CS(=O)(=O)N(C(CC(C)C)C(=O)OC)C1 (stereo unspecified)	-2%	·	11µM*	·	·	·
CC(C)CN1C(=O)C2(CC(=O)Nc3c2cnn3Cc2ccccc2Cl)c2ccccc21 (stereo unspecified)	·	-5	·	·	·	·
